# Experiments:
# Assay in all cases: yeast three-hybrid, YBZ-1, SC-Leu-His + 0.5 mM 3-AT, 4 days
# Settings in all cases: tags: N-Gal4 AD-HA kept; label: inside an RPR1-promoter hybrid RNA with tandem MS2 sites; ssRNA
# PUM1 PUF domain R3-LSG = PUM1 PUF domain R3-LSG (Homo sapiens, UniProt Q14671 828-1176, C935L;R936S;Q939G)
# Method in brief: (§1)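 Sequencing with Illumina followed PCR amplification of the repeat regions from transformants grown four days on SC-Leu (input) or SC-Leu-His + 0.5 mM 3-AT (selection). The transformants were strain YBZ-1 with a LexA–MS2 coat fusion and a HIS3 reporter, carrying Pumilio-1 PUF domain libraries and matching RNA elements. The interaction score is the log change in variant frequency from input to selection, computed in log2 with a pseudocount of 1 for absent variants.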
# PUM1 PUF domain R3-SPT = PUM1 PUF domain R3-SPT (Homo sapiens, UniProt Q14671 828-1176, C935S;R936P;Q939T)
# Method in brief: as §1
# PUM1 PUF domain R3-LST = PUM1 PUF domain R3-LST (Homo sapiens, UniProt Q14671 828-1176, C935L;R936S;Q939T)
# Sequence of PUM1 PUF domain R3-LST (Q14671 828-1176 C935L/R936S/Q939T): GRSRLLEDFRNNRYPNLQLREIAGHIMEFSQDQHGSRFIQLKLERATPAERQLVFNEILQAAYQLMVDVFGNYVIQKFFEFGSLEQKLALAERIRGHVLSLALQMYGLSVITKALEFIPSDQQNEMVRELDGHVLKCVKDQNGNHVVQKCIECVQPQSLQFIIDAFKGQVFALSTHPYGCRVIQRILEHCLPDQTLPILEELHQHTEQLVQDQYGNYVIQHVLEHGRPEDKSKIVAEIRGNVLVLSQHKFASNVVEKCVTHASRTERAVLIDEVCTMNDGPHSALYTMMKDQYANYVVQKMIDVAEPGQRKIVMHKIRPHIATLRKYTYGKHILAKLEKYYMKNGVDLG
# Method in brief: as §1
# PUM1 PUF domain R3-RIA = PUM1 PUF domain R3-RIA (Homo sapiens, UniProt Q14671 828-1176, C935R;R936I;Q939A)
# Sequence of PUM1 PUF domain R3-RIA (Q14671 828-1176 C935R/R936I/Q939A): as the sequence (Q14671 828-1176 C935L/R936S/Q939T) above, with L108R, S109I, T112A counted along it
# Method in brief: as §1
# PUM1 PUF domain R8-PWQ = PUM1 PUF domain R8-PWQ (Homo sapiens, UniProt Q14671 828-1176, N1122P;Y1123W)
# Method in brief: as §1
# PUM1 PUF domain R6-VWV = target: T1, PUM1 PUF domain R6-VWV (Homo sapiens, UniProt Q14671 828-1176, N1043V;Y1044W;Q1047V)
# T1 sequence: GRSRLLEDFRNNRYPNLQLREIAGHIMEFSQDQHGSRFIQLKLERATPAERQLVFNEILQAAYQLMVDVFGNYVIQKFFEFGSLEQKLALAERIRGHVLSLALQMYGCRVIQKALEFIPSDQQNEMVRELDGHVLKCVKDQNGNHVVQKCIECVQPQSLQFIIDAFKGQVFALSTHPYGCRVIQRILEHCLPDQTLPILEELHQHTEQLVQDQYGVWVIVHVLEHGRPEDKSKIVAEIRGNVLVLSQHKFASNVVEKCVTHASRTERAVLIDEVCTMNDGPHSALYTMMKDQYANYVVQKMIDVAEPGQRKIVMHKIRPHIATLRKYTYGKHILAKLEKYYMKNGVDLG
# Method in brief: as §1
# PUM1 PUF domain R4-DFG = PUM1 PUF domain R4-DFG (Homo sapiens, UniProt Q14671 828-1176, N971D;H972F;Q975G)
# Method in brief: as §1
# PUM1 PUF domain R4-GPR = PUM1 PUF domain R4-GPR (Homo sapiens, UniProt Q14671 828-1176, N971G;H972P;Q975R)
# Method in brief: as §1
# PUM1 PUF domain R4-NQQ = PUM1 PUF domain R4-NQQ (Homo sapiens, UniProt Q14671 828-1176, H972Q)
# Method in brief: as §1
# PUM1 PUF domain R7-VSR = PUM1 PUF domain R7-VSR (Homo sapiens, UniProt Q14671 828-1176, S1079V;N1080S;E1083R)
# Method in brief: as §1
# PUM1 PUF domain R5-KAN = PUM1 PUF domain R5-KAN (Homo sapiens, UniProt Q14671 828-1176, C1007K;R1008A;Q1011N)
# Sequence of PUM1 PUF domain R5-KAN (Q14671 828-1176 C1007K/R1008A/Q1011N): as the sequence (Q14671 828-1176 C935L/R936S/Q939T) above, with L108C, S109R, T112Q, C180K, R181A, Q184N counted along it
# Method in brief: as §1
# PUM1 PUF domain R5-RAS = PUM1 PUF domain R5-RAS (Homo sapiens, UniProt Q14671 828-1176, C1007R;R1008A;Q1011S)
# Sequence of PUM1 PUF domain R5-RAS (Q14671 828-1176 C1007R/R1008A/Q1011S): as the sequence (Q14671 828-1176 C935L/R936S/Q939T) above, with L108C, S109R, T112Q, C180R, R181A, Q184S counted along it
# Method in brief: as §1
# PUM1 PUF domain R2-RQC = PUM1 PUF domain R2-RQC (Homo sapiens, UniProt Q14671 828-1176, N899R;Y900Q;Q903C)
# Sequence of PUM1 PUF domain R2-RQC (Q14671 828-1176 N899R/Y900Q/Q903C): as the sequence (Q14671 828-1176 C935L/R936S/Q939T) above, with N72R, Y73Q, Q76C, L108C, S109R, T112Q counted along it
# Method in brief: as §1
# PUM1 PUF domain R8-NWF = PUM1 PUF domain R8-NWF (Homo sapiens, UniProt Q14671 828-1176, Y1123W;Q1126F)
# Sequence of PUM1 PUF domain R8-NWF (Q14671 828-1176 Y1123W/Q1126F): as the sequence (Q14671 828-1176 C935L/R936S/Q939T) above, with L108C, S109R, T112Q, Y296W, Q299F counted along it
# Method in brief: as §1
# PUM1 PUF domain R8-SYK = PUM1 PUF domain R8-SYK (Homo sapiens, UniProt Q14671 828-1176, N1122S;Q1126K)
# Sequence of PUM1 PUF domain R8-SYK (Q14671 828-1176 N1122S/Q1126K): as the sequence (Q14671 828-1176 C935L/R936S/Q939T) above, with L108C, S109R, T112Q, N295S, Q299K counted along it
# Method in brief: as §1
# PUM1 PUF domain R1-KKS = PUM1 PUF domain R1-KKS (Homo sapiens, UniProt Q14671 828-1176, S863K;R864K;Q867S)
# Sequence of PUM1 PUF domain R1-KKS (Q14671 828-1176 S863K/R864K/Q867S): as the sequence (Q14671 828-1176 C935L/R936S/Q939T) above, with S36K, R37K, Q40S, L108C, S109R, T112Q counted along it
# Method in brief: as §1
# Sequence of PUM1 PUF domain R3-LSG (Q14671 828-1176 C935L/R936S/Q939G): as the sequence (Q14671 828-1176 C935L/R936S/Q939T) above, with T112G counted along it
sequence,measurement,setting,value
GGCUAGAACUAGUGGAUCCCCCGGCGCCCGGCGGCUCGAGCCCGGGUAAGUGUAAUUAGUCUGCAUGCCGCCGGGCGCCAUGCCUGCAGGUCGACUCUAGAAAACAUG,binding signal,PUM1 PUF domain R3-LSG,1.48 log2 enrichment (interaction score)
same,binding signal,PUM1 PUF domain R3-SPT,1.18 log2 enrichment (interaction score)
same,binding signal,PUM1 PUF domain R3-LST,2.71 log2 enrichment (interaction score)
same,binding signal,PUM1 PUF domain R3-RIA,3.43 log2 enrichment (interaction score)
GGCUAGAACUAGUGGAUCCCCCGGCGCCCGGCGGCUCGAGCCCGGGUAAGUGUAAGUAGUCUGCAUGCCGCCGGGCGCCAUGCCUGCAGGUCGACUCUAGAAAACAUG,binding signal,PUM1 PUF domain R3-LSG,2.82 log2 enrichment (interaction score)
same,binding signal,PUM1 PUF domain R3-LST,3.44 log2 enrichment (interaction score)
GGCUAGAACUAGUGGAUCCCCCGGCGCCCGGCGGCUCGAGCCCGGGUAAGUGUAAAUAGUCUGCAUGCCGCCGGGCGCCAUGCCUGCAGGUCGACUCUAGAAAACAUG,binding signal,PUM1 PUF domain R8-PWQ,3.79 log2 enrichment (interaction score)
same,binding signal,PUM1 PUF domain R6-VWV,1.13 log2 enrichment (interaction score)
same,binding signal,PUM1 PUF domain R4-DFG,5.83 log2 enrichment (interaction score)
same,binding signal,PUM1 PUF domain R3-SPT,2.13 log2 enrichment (interaction score)
GGCUAGAACUAGUGGAUCCCCCGGCGCCCGGCGGCUCGAGCCCGGGUAAGUGUACAUAGUCUGCAUGCCGCCGGGCGCCAUGCCUGCAGGUCGACUCUAGAAAACAUG,binding signal,PUM1 PUF domain R4-GPR,2.58 log2 enrichment (interaction score)
same,binding signal,PUM1 PUF domain R4-DFG,2.96 log2 enrichment (interaction score)
GGCUAGAACUAGUGGAUCCCCCGGCGCCCGGCGGCUCGAGCCCGGGUAAGUGUAUAUAGUCUGCAUGCCGCCGGGCGCCAUGCCUGCAGGUCGACUCUAGAAAACAUG,binding signal,PUM1 PUF domain R4-GPR,0.87 log2 enrichment (interaction score)
same,binding signal,PUM1 PUF domain R4-NQQ,2.71 log2 enrichment (interaction score)
GGCUAGAACUAGUGGAUCCCCCGGCGCCCGGCGGCUCGAGCCCGGGUAAGUGAAAAUAGUCUGCAUGCCGCCGGGCGCCAUGCCUGCAGGUCGACUCUAGAAAACAUG,binding signal,PUM1 PUF domain R6-VWV,4.54 log2 enrichment (interaction score)
GGCUAGAACUAGUGGAUCCCCCGGCGCCCGGCGGCUCGAGCCCGGGUAAGUUUAAAUAGUCUGCAUGCCGCCGGGCGCCAUGCCUGCAGGUCGACUCUAGAAAACAUG,binding signal,PUM1 PUF domain R7-VSR,3.33 log2 enrichment (interaction score)
GGCUAGAACUAGUGGAUCCCCCGGCGCCCGGCGGCUCGAGCCCGGGUAAGUGUCAAUAGUCUGCAUGCCGCCGGGCGCCAUGCCUGCAGGUCGACUCUAGAAAACAUG,binding signal,PUM1 PUF domain R5-KAN,5.42 log2 enrichment (interaction score)
same,binding signal,PUM1 PUF domain R5-RAS,3.03 log2 enrichment (interaction score)
GGCUAGAACUAGUGGAUCCCCCGGCGCCCGGCGGCUCGAGCCCGGGUAAGUGUUAAUAGUCUGCAUGCCGCCGGGCGCCAUGCCUGCAGGUCGACUCUAGAAAACAUG,binding signal,PUM1 PUF domain R5-RAS,3.24 log2 enrichment (interaction score)
GGCUAGAACUAGUGGAUCCCCCGGCGCCCGGCGGCUCGAGCCCGGGUAAGUGUAAAGAGUCUGCAUGCCGCCGGGCGCCAUGCCUGCAGGUCGACUCUAGAAAACAUG,binding signal,PUM1 PUF domain R2-RQC,4.25 log2 enrichment (interaction score)
GGCUAGAACUAGUGGAUCCCCCGGCGCCCGGCGGCUCGAGCCCGGGUAAGCGUAAAUAGUCUGCAUGCCGCCGGGCGCCAUGCCUGCAGGUCGACUCUAGAAAACAUG,binding signal,PUM1 PUF domain R8-NWF,2.16 log2 enrichment (interaction score)
same,binding signal,PUM1 PUF domain R8-SYK,4.29 log2 enrichment (interaction score)
GGCUAGAACUAGUGGAUCCCCCGGCGCCCGGCGGCUCGAGCCCGGGUAAGUGUAAAUUGUCUGCAUGCCGCCGGGCGCCAUGCCUGCAGGUCGACUCUAGAAAACAUG,binding signal,PUM1 PUF domain R1-KKS,5.1 log2 enrichment (interaction score)

# Reference: paper PMC8384837, “Expanding the binding specificity for RNA recognition by a PUF domain”
